Reference: ChEMBL document CHEMBL1201862, “PubChem BioAssay data set” (2004)
Among all 400,000 compounds or so, about 2,100 (0.53%) were called active. About 14% were inconclusive and are not listed. No rule for the calls is given here. The entries come from a sample that favours actives as a whole.

Target: Ataxin-2 (Homo sapiens) (UniProt Q99700)
Experiment: qHTS for Inhibitors of ATXN expression.
Type: functional

Sequence of Ataxin-2 (Homo sapiens) (Q99700 whole entry): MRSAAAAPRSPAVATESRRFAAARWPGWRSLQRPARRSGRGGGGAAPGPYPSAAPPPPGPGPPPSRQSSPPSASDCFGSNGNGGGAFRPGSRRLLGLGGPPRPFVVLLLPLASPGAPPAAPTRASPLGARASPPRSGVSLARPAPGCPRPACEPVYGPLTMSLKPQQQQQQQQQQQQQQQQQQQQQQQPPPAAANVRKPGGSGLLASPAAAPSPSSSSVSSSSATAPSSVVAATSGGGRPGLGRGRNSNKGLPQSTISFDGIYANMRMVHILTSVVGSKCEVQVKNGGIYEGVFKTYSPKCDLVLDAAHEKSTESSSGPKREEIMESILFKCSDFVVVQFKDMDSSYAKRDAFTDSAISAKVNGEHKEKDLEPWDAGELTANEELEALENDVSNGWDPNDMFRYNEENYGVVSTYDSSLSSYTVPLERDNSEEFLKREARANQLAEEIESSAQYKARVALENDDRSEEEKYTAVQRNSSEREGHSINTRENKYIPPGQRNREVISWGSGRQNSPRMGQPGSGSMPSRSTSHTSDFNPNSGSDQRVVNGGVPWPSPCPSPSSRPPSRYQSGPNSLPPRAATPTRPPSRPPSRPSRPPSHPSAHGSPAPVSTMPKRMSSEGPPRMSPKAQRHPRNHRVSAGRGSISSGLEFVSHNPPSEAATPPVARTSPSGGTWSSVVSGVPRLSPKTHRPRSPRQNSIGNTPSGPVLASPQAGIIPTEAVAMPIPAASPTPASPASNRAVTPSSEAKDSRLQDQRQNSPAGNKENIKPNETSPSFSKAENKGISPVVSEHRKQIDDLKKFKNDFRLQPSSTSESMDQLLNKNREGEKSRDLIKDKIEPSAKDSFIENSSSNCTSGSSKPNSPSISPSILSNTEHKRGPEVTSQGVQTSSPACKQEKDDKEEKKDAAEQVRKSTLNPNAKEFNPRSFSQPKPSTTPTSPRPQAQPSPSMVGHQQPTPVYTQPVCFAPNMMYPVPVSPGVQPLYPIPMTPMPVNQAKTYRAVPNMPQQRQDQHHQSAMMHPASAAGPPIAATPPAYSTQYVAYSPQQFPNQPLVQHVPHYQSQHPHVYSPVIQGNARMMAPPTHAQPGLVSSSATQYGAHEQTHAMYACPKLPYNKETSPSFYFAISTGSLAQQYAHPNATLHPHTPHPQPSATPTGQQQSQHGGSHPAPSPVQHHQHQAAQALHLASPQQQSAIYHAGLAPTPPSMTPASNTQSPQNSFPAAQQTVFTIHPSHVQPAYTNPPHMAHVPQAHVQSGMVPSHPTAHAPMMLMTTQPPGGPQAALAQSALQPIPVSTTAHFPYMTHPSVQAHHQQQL

SMILES | Potency
COc1cc(C(=O)NN=C(S)Nc2ccc(S(N)(=O)=O)cc2)cc(OC)c1OC | inactive
Cc1cc(C)c(C(CC(=O)c2cccs2)C(C#N)C#N)c(C)c1 (stereo not drawn) | 31.6 µM (active)
COc1ccc(C=CC(=O)c2ccc3cc(OC)c(OC)cc3c2)cc1OC | inactive
COc1ccc(S(=O)(=O)N2CCN(Cc3cc(OC)c(OC)cc3OC)CC2)cc1 | inactive
Nc1nc(-c2ccc(Cl)cc2)c(N=Nc2ccc(S(=O)(=O)N3CCOCC3)cc2)s1 | 29.9 µM (active)
CC1(C)C2CC=C(/C=N/NC(=S)NCCc3ccccc3)C1C2 (stereo not drawn) | inactive
COCc1cc(C)nc2sc(C(=O)Nc3ccc(OC(F)(F)F)cc3)c(N)c12 | inactive
O=C1CSC(c2cccc([N+](=O)[O-])c2)N1C1CC2CCC1C2 (stereo not drawn) | inactive
CCOCCCNc1nc2nc3ccc(C)cn3c(=O)c2cc1C(=O)NCC1CCCO1 (stereo not drawn) | inactive
Cc1cccc(N2CC(C(=O)Nc3ccc(S(=O)(=O)Nc4nccs4)cc3)CC2=O)c1C (stereo not drawn) | inactive
CN1CCc2c(sc3c2C(=O)NC(c2ccc(-c4ccc(Cl)cc4)o2)N3)C1 (stereo not drawn) | inactive
CCNc1nc(N)c(C(=O)C23CC4CC(CC(C4)C2)C3)s1 | inactive
NC(Cc1ccc(C(F)(F)F)cc1)c1csc(NC(=O)Nc2ccccc2)n1 (stereo not drawn) | 35.5 µM (active)
O=[N+]([O-])c1ccc(Sc2ccncn2)c([N+](=O)[O-])c1 | 8.91 µM (active)
COc1ccc(C2=CC(c3cccc(OC)c3)n3nnnc3N2)cc1 (stereo not drawn) | inactive
Cc1ccc(-c2cc(C(F)(F)F)n3ncc(C(=O)N4CCCCC4c4cccnc4)c3n2)cc1 (stereo not drawn) | inactive
Brc1ccc(C2=CC(c3ccco3)n3ncnc3N2)cc1 (stereo not drawn) | inactive
O=C(Cc1csc(Nc2nc(S)nc3ccccc23)n1)N1CCN(c2cccc(Cl)c2)CC1 | inactive
OCCCc1nc2n(n1)C(c1ccccc1)C=C(c1ccccc1)N2 (stereo not drawn) | inactive
O=C(c1nnsc1S(=O)(=O)c1ccc(Cl)cc1)N1CCOCC1 | 26.7 µM (active)
CCOC(=O)C1CCN(S(=O)(=O)c2ccc3c4c(cccc24)C(=O)N3CC)CC1 | inactive

SMILES | Potency
CCN(CC)CCN1C2=C(C(=O)CC(C)(C)C2)C(c2cccc(F)c2)C2=C1CC(C)(C)CC2=O | inactive
C[C@H](c1ccccc1)N1C[C@@H](COCc2ccccc2)Oc2cc(N3CC[C@H](N(C)C)C3)ccc2S1(=O)=O | 39.8 µM (active)
Cc1ccc(-n2nc3c(N4CCCC(C(=O)NCCc5ccccc5)C4)nnc(C)c3c2C)cc1 (stereo not drawn) | 20 µM (active)
Cc1cc(C)nc(SC2CC(=O)N(c3ccc(C)c(C)c3)C2=O)n1 (stereo not drawn) | inactive
OC1(c2ccc(Cl)c(Cl)c2)C[n+]2ccccc2N1Cc1ccccc1 (stereo not drawn) | 28.2 µM (active)
Nc1ccc2nc(-c3ccccc3)c(-c3ccccc3)nc2c1 | inactive
COc1cc(/C=C2\Oc3cc(O)ccc3C2=O)ccc1O | inactive
Cc1ccc(SCc2c(C(=O)N/N=C/c3ccoc3)nnn2-c2nonc2N)cc1 | inactive
CCOc1cc(/C=C/C(=O)Nc2ccc(C(=O)NCCN(CC)CC)cc2)ccc1OCC(C)C | 22.4 µM (active)
O=C(C1=CC=CN2CCS(=O)(=O)N=C12)N1CCN(c2cccc(Cl)c2)CC1 | inactive
CNCCCOc1ccc(C)cc1OC | inactive
O=C(NCCNC1CCC(c2ccccc2)CC1)c1cccs1 (stereo not drawn) | inactive
O=C1NCCNC1(c1c[nH]c2ccccc12)C(F)(F)F (stereo not drawn) | inactive
Cc1ccc(/C=C2\Oc3c(ccc(O)c3CN3CCN(CCO)CC3)C2=O)cc1 | inactive
COc1ccccc1OCCCCN1CCCCC1 | inactive
CC(=O)N(C1=C(Cl)C(=O)c2ccccc2C1=O)c1ccc(C(=O)O)cc1 | inactive
Cc1cc(C)cc(NC(=O)COC(=O)[C@@H](NC(=O)c2ccco2)C(C)C)c1 | inactive
COc1cccc(C(=O)Nc2cccc(-c3ccc(N4CCOCC4)nn3)c2)c1OC | inactive
O=C1Nc2ccc(S(=O)(=O)NCCCO)c3cccc1c23 | inactive
N=C(Cc1ccc(Cl)cc1)NOC(=O)c1cccc2ccccc12 | 39.8 µM (active)
Cc1ccc2[nH]c(NC3=NC(=O)c4ccccc43)nc2c1 | inactive

SMILES | Potency
O=C1C=CC(=O)N1CCNc1ncc(C(F)(F)F)cc1Cl | 35.5 µM (active)
CC1=CC(C)(C)Nc2ccc(OC(=O)CN3C(=O)c4ccccc4C3=O)cc21 | 25.1 µM (active)
CC(C)(C)c1ccc(C(=O)NNc2ncccc2-n2cccc2)cc1 | inactive
CC(=O)Nc1ccc(NC(=O)C(C)OC(=O)CCSc2ccccc2Cl)cc1 (stereo not drawn) | inactive
Cc1ccc(-c2csc3ncnc(Sc4nnc(CN5CCCCCC5=O)o4)c23)cc1 | 39.8 µM (active)
CC1=CC2=NC(=O)/C(=C\c3cc(C)n(-c4ccccc4)c3C)C(=N)N2O1 | inactive
Cc1ccc(NC(=O)Cn2sc3ccccc3c2=O)cc1 | 25.1 µM (active)
CC(=O)OCCCCCCCCCCC[N+]1(C)CCCCC1 | inactive
O=C(C#Cc1ccccc1)c1ccc([N+](=O)[O-])cc1 | 25.1 µM (active)
[O-][n+]1c(-c2ccccc2)c(O)nc2ccccc21 | inactive
COc1ccc([N+](=O)[O-])c(S(=O)(=O)c2ccccc2)n1 | 7.52 µM (active)
COc1ccc(/C=C/C(=O)C2C(=O)C=C(C)OC2=O)cc1O (stereo not drawn) | inactive
O=C(/C=C/c1cn(CC(O)CN2CCCCCC2)c2ccccc12)c1ccccc1 (stereo not drawn) | inactive
COc1ccc2nc(N3CCCC3)c(C#N)cc2c1 | inactive
CC(=O)/N=c1\c(C#N)cc2c(=O)n3cccc(C)c3nc2n1CCCOC(C)C | inactive
COc1cc(/C=C2/C(=N)N3N=C(CC(=O)N4CCOCC4)SC3=NC2=O)ccc1OCc1ccccc1 | inactive
COC(=O)[C@]12CCCCC=C1N(Cc1cccc3ccccc13)C(=O)[C@H](CC(=O)N1CCN(C(=O)c3ccco3)CC1)C2 | 22.4 µM (active)
O=C(CCl)Nc1cccc(S(=O)(=O)NC2=NCCCCC2)c1 | 11.2 µM (active)
COc1ccc(/C=C/CN2CCN(CC(C)C)C(CCO)C2)cc1 (stereo not drawn) | inactive
CCCNC(=O)c1cnn2c(C(F)F)cc(-c3ccccc3)nc12 | inactive
CN1CCC(NCCC(c2ccc(F)cc2)c2ccc(Cl)cc2)CC1 (stereo not drawn) | 25.1 µM (active)
